PubChem BioAssay (EPA / NIEHS)
Several values for one entry are separate records, joined by “and”; a condition that tells them apart may be missing. Equal entries are not always repeated. Results filed as inconclusive are left out. The source holds several records for some structures; these can differ, active in one and inactive in another. Activity calls are given as the source filed them. Rule for the calls, unless noted: active = hit-call score of the fitted dose curve at least 0.9, where 1 is the maximum; inactive = score below 0.9.

Columns and labels:
[1] = molecular target: Glucocorticoid receptor (Homo sapiens) (UniProt P04150); experiment: ATG_GR_TRANS: Attagene TRANS-FACTORIAL HepG2 Assay for human Glucocorticoid Receptor (GR) (AID 2282978; active = hit-call score of the fitted dose curve at least 0.9, where 1 is the maximum;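 note: activators score as hits since higher reporter transcript over DMSO is fitted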); conditions: HepG2 Attagene TRANS GR reporter, mRNA transcription
In short: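 HepG2 cells transiently transfected with multiplexed reporter units in which chimeric NR-GAL4 proteins drive GAL4-UAS reporters; 24 h compound exposure. Reporter mRNA measured by RT-PCR, 6-FAM labelling, HpaI digestion and capillary electrophoresis; gain-of-signal fitted versus DMSO.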

[2] = molecular target: Bile acid receptor (Homo sapiens) (UniProt Q96RI1); experiment: ATG_FXR_TRANS: Attagene TRANS-FACTORIAL HepG2 Assay for Farnesoid X Receptor (FXR) (AID 2282979; active = hit-call score of the fitted dose curve at least 0.9, where 1 is the maximum;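 note: hits raise reporter mRNA above DMSO so AC50 marks FXR activation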); conditions: HepG2 Attagene TRANS FXR-GAL4 reporter transcription
In short: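 HepG2 cells were transiently transfected with GAL4-UAS reporters driven by chimeric NR-Gal4 proteins and dosed for 24 h. Reporter mRNA was quantified by RT-PCR, fluorescent labelling, HpaI digestion and capillary electrophoresis, with gain of signal scored versus DMSO.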

[3] = ATG_M_06_TRANS: Attagene TRANS-FACTORIAL HepG2 Assay for M06 Transcription Factor (Internal Marker) (AID 2282983; active = hit-call score of the fitted dose curve at least 0.9, where 1 is the maximum); conditions: HepG2 Attagene TRANS M06 internal marker reporter
In short: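 mRNA levels of a reporter transcript, quantified as FAM fluorescence on capillary electrophoresis, served as readout. HepG2 cells expressing exogenous GAL4-chimera reporter constructs were exposed for 24 h. Gain of signal over DMSO was evaluated.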

[4] = ATG_M_32_TRANS: Attagene TRANS-FACTORIAL HepG2 Assay for M32 Transcription Factor (Internal Marker) (AID 2282984; active = hit-call score of the fitted dose curve at least 0.9, where 1 is the maximum;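 note: transcript level of a background control reporter unit measured by RT-PCR and capillary electrophoresis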); conditions: HepG2 Attagene TRANS M32 internal marker reporter
In short: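 Cell-based TRANS-format assay in HepG2: exogenous chimeric GAL4 reporter units transiently expressed, compounds applied 24 h. Reporter mRNA detected by RT-PCR plus capillary electrophoresis; this readout is an internal background marker.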

[5] = molecular target: Nuclear receptor subfamily 4 group A member 2 (Homo sapiens) (UniProt P43354); experiment: ATG_NURR1_TRANS: Attagene TRANS-FACTORIAL HepG2 Assay for human Nuclear Receptor Related Protein 1 (NURR1) (AID 2282985; active = hit-call score of the fitted dose curve at least 0.9, where 1 is the maximum); conditions: HepG2 Attagene TRANS reporter, mRNA readout
In short: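 Measures transcriptional activation by an exogenous NR-Gal4 chimera in transfected HepG2 liver cells. After 24 h, reporter RNA is reverse-transcribed, amplified and resolved by capillary electrophoresis; DMSO defines baseline.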

[6] = molecular target: Transcriptional activator Myb (Homo sapiens) (UniProt P10242); experiment: ATG_Myb_CIS: Attagene CIS-FACTORIAL HepG2 Assay for human Myeloblastosis (Myb) Proto-Oncogene Transcription Factor (AID 2282986); conditions: HepG2 Attagene CIS-FACTORIAL Myb reporter transcription; actives raise or lower the signal
In short: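 HepG2 cells were transiently transfected with cis-regulated multiple reporter transcription units reflecting endogenous Myb activity, then exposed to compound for 24 hours. Reporter mRNA was measured by RT-PCR with capillary electrophoresis; bidirectional fitting versus DMSO baseline.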

[7] = molecular target: Nuclear respiratory factor 1 (Homo sapiens) (UniProt Q16656); experiment: ATG_NRF1_CIS: Attagene CIS-FACTORIAL HepG2 Assay for human Nuclear Respiratory Factor 1 (NRF1) Orphan Gene (AID 2282987); conditions: HepG2 NRF1 cis-element reporter, Attagene multiplex; actives raise or lower the signal
In short: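 HepG2 cells transiently transfected with multiple reporter transcription units under cis-regulatory promoter control, so endogenous transcription-factor activity is read. After 24 h compound exposure, reporter mRNA quantified by RT-PCR, fluorescent labelling, HpaI digestion and capillary electrophoresis; bidirectional fitting versus DMSO.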

[8] = ATG_NFI_CIS: Attagene CIS-FACTORIAL HepG2 Assay for human Nuclear Factor I (NFI) (AID 2282989); conditions: HepG2 cis-regulatory reporter, NFI response element transcription; actives raise or lower the signal
In short: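 After transient transfection of HepG2 with cis-promoter reporter constructs and 24 h dosing, RNA is reverse-transcribed, amplified, 6-FAM end-labelled and HpaI-digested before capillary analysis. Bidirectional curve fitting against DMSO.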

[9] = molecular target: Myc proto-oncogene protein (Homo sapiens) (UniProt P01106); experiment: ATG_Myc_CIS: Attagene CIS-FACTORIAL HepG2 Assay for human Myelocytomatosis (Myc) Proto-Oncogene Transcription Factor (AID 2282990); conditions: HepG2, Attagene cis-reporter transcription factor activity; actives raise or lower the signal
In short: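 After 24 h chemical treatment of HepG2 cells carrying multiplexed cis-regulated reporter constructs, reporter transcripts quantified by RT-PCR and capillary electrophoresis of fluorescent fragments. Gain or loss fitted against DMSO baseline.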

[10] = ATG_NRF2_ARE_CIS: Attagene CIS-FACTORIAL HepG2 Assay for human Nuclear Factor Erythroid 2 Related Factor 2 (NFR2) response to Antioxidant Response Elements (ARE) (AID 2282992); conditions: HepG2 Attagene ARE/NRF2 reporter, transcription factor activity; actives raise or lower the signal
In short: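 Endogenous transcription factor activity read out as reporter transcript levels (RT-PCR plus capillary electrophoresis, fluorescence) in transiently transfected HepG2 cells. Measured at 24 h after dosing; gain or loss of signal fitted versus DMSO.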

[11] = ATG_Oct_MLP_CIS: Attagene CIS-FACTORIAL HepG2 Assay for human Octamer-Binding Transcription Factor (Oct) (AID 2282993); conditions: HepG2 Attagene cis-factorial Oct reporter, mRNA; actives raise or lower the signal
In short: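 Cells of the HepG2 line express promoter-controlled reporter sequences whose mRNA levels, after 24 h treatment, are measured by RT-PCR and capillary electrophoresis. Increases and decreases are scored relative to DMSO.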

[12] = molecular target: Cellular tumor antigen p53 (Homo sapiens) (UniProt P04637); experiment: ATG_p53_CIS: Attagene CIS-FACTORIAL HepG2 Assay for human p53 Transcription Factor (AID 2282994); conditions: HepG2 p53 cis-element reporter, Attagene mRNA; actives raise or lower the signal
In short: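 Endogenous p53 activity read in transiently transfected HepG2 from a cis-element-driven reporter transcript after 24 h exposure. RNA reverse-transcribed, PCR-amplified, fluorescently labelled and sized by capillary electrophoresis; gain or loss fitted against DMSO baseline.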

[13] = BSK_3C_TissueFactor: BioMAP Diversity Plus: 3C Assay for Tissue Factor Biomarker Activity (AID 2282997); conditions: BioMAP 3C HUVEC, tissue factor biomarker readout; actives raise or lower the signal
In short: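 Tissue Factor measured by ELISA, 24 h after treatment of primary HUVEC in the BioMAP 3C setting.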

[14] = BSK_3C_uPAR: BioMAP Diversity Plus: 3C Assay for Urokinase-type plasminogen activator receptor (uPAR) Biomarker Activity (AID 2282998); conditions: BioMAP 3C HUVEC, uPAR biomarker ELISA; actives raise or lower the signal
In short: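 Endothelial primary cells of human umbilical vein origin received test chemical; 24 h later uPAR was assayed by ELISA. Fitting was bidirectional, DMSO as negative control.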

[15] = BSK_3C_VCAM1: BioMAP Diversity Plus: 3C Assay for Vascular cell adhesion molecule 1 (VCAM1) Biomarker Activity (AID 2282999); conditions: BioMAP 3C HUVEC, VCAM1 ELISA, cytokine-stimulated; actives raise or lower the signal
In short: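 Activity fitted in both directions relative to DMSO, with ELISA measurement of the surface marker on primary HUVEC (3C) at 24 h post-treatment; parallel SRB staining (0.1% SRB, TCA-fixed, 560 nm) flagged overt cytotoxicity.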

[16] = BSK_4H_Eotaxin3: BioMAP Diversity Plus: 4H Assay for Eotaxin 3 Biomarker Activity (AID 2283000); conditions: primary human endothelial cells (HUVEC); actives raise or lower the signal
In short: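 Eotaxin-3 (CCL26) levels were measured by ELISA in HUVEC primary cultures 24 h post-dosing. Gain or loss of signal was fitted in both directions, with DMSO serving as baseline and negative control.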

[17] = molecular target: Hepatocyte nuclear factor 4-alpha (Homo sapiens) (UniProt P41235); experiment: ATG_HNF4a_TRANS: Attagene TRANS-FACTORIAL HepG2 Assay for human Hepatocyte Nuclear Factor 4 alpha (HNF4a) (AID 2282982; active = hit-call score of the fitted dose curve at least 0.9, where 1 is the maximum); conditions: HepG2 HNF4a transactivation reporter, mRNA readout
In short: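 Multiplexed reporter assay: transfected HepG2, 24 h exposure, total RNA → oligo(dT) RT → PCR → 6-FAM extension → HpaI digest → CE fluorescence. DMSO = negative control.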

[18] = molecular target: Oxysterols receptor LXR-beta (Homo sapiens) (UniProt P55055); experiment: ATG_LXRb_TRANS: Attagene TRANS-FACTORIAL HepG2 Assay for human Liver X Receptor beta (LXRb) (AID 2282981; active = hit-call score of the fitted dose curve at least 0.9, where 1 is the maximum); conditions: HepG2 Attagene TRANS GAL4-LXRb reporter, mRNA
In short: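 After 24 h of chemical treatment, transfected HepG2 cells yield total RNA; reporter cDNA is PCR-amplified, FAM-labelled, HpaI-cut and run on capillary electrophoresis. Signal reflects chimeric LXRb-Gal4 activity on GAL4-UAS reporters.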

[19] = ATG_NF_kB_CIS: Attagene CIS-FACTORIAL HepG2 Assay for human Nuclear Factor Kappa B (NF-kB) (AID 2282991); conditions: HepG2 Attagene cis-factorial NF-kB reporter mRNA; actives raise or lower the signal
In short: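 HepG2 cells transiently transfected with multiplexed cis-element reporter units measuring endogenous transcription factor activity; reporter mRNA read 24 h after dosing by RT-PCR, fluorescent labelling, HpaI digestion and capillary electrophoresis. Bidirectional fit against DMSO baseline.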

[20] = molecular target: Estrogen-related receptor gamma (Homo sapiens) (UniProt P62508); experiment: ATG_ERRg_TRANS: Attagene TRANS-FACTORIAL HepG2 Assay for human Estrogen-Related Receptor gamma (ERRg) (AID 2282977; active = hit-call score of the fitted dose curve at least 0.9, where 1 is the maximum;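 note: hits increase reporter signal over DMSO so potencies reflect activators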); conditions: HepG2 Attagene TRANS reporter, ERRg transactivation
In short: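 Exogenous NR-Gal4 chimera activity was assessed in HepG2 cells bearing transfected GAL4-UAS reporters. After 24 h dosing, total RNA underwent RT-PCR, fluorescent primer extension and HpaI digestion before capillary electrophoresis, with gain of signal scored against DMSO.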

Measured: AC50

Chain of Cellular tumor antigen p53 (Homo sapiens) (P04637 whole entry, looked up): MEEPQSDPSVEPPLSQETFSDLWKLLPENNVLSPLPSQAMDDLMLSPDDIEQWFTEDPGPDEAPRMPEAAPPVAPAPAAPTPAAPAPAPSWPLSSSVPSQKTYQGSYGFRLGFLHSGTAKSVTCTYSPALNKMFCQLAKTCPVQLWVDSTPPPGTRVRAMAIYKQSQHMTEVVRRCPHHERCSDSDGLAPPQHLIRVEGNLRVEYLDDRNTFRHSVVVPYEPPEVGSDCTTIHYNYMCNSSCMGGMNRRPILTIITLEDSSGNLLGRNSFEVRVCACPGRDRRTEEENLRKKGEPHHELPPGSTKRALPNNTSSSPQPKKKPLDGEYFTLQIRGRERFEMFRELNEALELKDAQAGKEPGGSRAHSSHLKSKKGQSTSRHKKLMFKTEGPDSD
Chain of Transcriptional activator Myb (Homo sapiens) (P10242 whole entry, looked up): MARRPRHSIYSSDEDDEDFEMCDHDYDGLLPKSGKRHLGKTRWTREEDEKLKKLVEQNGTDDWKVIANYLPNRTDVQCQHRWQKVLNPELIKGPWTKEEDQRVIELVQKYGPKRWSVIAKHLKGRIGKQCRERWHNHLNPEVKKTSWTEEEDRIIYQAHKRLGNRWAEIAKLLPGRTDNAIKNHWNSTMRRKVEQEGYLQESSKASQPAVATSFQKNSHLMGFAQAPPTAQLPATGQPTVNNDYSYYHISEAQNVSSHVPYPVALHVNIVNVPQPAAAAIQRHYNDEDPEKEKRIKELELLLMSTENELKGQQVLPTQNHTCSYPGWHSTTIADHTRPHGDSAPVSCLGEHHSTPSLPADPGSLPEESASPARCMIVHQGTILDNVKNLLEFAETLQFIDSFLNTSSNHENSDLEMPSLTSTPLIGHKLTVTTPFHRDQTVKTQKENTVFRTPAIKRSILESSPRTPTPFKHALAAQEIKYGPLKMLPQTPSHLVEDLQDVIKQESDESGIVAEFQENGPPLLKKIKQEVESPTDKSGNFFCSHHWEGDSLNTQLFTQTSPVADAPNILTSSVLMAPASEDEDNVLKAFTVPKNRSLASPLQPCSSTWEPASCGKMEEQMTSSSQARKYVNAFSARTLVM
Chain of Estrogen-related receptor gamma (Homo sapiens) (P62508 whole entry, looked up, the tested form may be a part): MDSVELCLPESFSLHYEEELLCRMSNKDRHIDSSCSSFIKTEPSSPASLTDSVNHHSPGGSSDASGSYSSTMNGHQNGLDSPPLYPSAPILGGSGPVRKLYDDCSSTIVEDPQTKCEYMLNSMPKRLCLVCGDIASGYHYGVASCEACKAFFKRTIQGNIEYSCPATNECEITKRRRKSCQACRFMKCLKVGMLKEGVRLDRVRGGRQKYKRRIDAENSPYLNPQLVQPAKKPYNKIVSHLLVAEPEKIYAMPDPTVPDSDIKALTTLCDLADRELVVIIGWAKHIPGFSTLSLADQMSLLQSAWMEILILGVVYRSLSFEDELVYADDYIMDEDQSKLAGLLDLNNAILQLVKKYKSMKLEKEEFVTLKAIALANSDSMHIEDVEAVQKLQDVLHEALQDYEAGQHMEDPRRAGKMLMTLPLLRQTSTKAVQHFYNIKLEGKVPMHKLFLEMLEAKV
Chain of Hepatocyte nuclear factor 4-alpha (Homo sapiens) (P41235 whole entry, looked up): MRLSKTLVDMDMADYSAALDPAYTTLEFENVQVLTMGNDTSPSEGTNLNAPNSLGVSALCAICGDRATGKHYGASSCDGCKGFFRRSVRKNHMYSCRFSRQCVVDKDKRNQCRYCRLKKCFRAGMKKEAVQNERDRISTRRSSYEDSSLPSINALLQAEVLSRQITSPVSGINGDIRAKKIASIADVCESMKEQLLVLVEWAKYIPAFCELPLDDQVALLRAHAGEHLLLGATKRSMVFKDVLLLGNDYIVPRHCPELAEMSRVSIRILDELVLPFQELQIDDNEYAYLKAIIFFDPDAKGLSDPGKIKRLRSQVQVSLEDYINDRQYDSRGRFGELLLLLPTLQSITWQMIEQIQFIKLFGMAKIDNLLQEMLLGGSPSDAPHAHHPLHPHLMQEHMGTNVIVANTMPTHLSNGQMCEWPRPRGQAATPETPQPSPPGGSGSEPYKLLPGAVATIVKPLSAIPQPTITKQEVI
Chain of Bile acid receptor (Homo sapiens) (Q96RI1 whole entry, looked up, the tested form may be a part): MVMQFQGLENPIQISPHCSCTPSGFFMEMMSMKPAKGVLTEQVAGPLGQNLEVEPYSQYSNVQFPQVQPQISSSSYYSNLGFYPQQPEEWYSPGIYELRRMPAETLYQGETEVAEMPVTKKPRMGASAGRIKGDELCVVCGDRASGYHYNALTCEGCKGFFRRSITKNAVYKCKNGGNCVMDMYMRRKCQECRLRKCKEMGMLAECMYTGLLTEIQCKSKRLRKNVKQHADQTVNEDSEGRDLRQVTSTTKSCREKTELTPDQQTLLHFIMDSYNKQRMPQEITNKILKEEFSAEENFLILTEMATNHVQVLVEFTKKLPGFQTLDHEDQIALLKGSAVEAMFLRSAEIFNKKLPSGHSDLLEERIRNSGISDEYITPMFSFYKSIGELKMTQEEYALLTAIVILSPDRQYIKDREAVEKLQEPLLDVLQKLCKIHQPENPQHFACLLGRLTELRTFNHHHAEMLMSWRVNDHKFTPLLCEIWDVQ
Chain of Myc proto-oncogene protein (Homo sapiens) (P01106 whole entry, looked up, the tested form may be a part): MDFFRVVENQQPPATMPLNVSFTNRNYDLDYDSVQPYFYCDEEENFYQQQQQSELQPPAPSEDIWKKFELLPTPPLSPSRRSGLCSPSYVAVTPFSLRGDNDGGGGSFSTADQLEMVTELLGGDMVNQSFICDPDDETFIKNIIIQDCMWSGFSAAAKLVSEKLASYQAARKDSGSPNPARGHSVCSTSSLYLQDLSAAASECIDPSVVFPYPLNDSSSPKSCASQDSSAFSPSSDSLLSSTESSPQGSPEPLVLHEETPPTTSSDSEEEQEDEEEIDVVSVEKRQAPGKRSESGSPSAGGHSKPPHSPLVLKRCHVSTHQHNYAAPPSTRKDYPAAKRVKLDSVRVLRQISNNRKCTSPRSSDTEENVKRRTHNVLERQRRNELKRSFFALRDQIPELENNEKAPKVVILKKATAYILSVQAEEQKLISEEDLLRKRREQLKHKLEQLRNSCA
Chain of Glucocorticoid receptor (Homo sapiens) (P04150 whole entry, looked up, the tested form may be a part): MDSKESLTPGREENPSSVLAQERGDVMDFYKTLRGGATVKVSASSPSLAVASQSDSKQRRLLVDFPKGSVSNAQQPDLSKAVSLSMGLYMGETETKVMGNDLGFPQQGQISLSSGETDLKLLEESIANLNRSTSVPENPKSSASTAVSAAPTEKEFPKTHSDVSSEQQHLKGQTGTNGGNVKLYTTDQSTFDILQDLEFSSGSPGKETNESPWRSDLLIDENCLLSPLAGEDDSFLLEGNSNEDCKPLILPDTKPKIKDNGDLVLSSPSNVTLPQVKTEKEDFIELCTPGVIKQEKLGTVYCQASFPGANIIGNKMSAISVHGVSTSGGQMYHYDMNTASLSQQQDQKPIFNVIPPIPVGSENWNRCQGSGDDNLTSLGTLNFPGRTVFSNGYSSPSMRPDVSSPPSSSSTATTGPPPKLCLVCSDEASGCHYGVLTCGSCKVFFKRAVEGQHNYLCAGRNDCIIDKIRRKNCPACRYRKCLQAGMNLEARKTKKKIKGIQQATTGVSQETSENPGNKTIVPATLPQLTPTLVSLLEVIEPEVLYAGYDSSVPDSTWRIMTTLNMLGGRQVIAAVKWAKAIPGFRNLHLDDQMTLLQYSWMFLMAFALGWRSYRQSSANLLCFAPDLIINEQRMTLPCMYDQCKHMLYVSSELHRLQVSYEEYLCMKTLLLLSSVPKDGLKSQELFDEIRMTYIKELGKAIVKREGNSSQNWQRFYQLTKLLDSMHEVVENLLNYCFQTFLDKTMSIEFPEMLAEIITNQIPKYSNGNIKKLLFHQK
Chain of Nuclear respiratory factor 1 (Homo sapiens) (Q16656 whole entry, looked up): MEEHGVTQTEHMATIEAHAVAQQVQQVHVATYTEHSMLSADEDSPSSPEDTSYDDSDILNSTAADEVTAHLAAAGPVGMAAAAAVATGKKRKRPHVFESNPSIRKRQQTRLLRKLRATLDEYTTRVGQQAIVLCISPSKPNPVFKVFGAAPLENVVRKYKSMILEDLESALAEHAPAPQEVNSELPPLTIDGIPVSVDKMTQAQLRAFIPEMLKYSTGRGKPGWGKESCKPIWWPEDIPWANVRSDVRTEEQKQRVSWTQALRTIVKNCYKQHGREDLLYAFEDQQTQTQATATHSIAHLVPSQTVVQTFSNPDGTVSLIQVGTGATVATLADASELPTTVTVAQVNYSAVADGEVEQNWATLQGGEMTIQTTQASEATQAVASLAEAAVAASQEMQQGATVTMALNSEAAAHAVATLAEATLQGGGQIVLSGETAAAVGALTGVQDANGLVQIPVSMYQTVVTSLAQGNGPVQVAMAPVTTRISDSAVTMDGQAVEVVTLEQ
Chain of Oxysterols receptor LXR-beta (Homo sapiens) (P55055 whole entry, looked up, the tested form may be a part): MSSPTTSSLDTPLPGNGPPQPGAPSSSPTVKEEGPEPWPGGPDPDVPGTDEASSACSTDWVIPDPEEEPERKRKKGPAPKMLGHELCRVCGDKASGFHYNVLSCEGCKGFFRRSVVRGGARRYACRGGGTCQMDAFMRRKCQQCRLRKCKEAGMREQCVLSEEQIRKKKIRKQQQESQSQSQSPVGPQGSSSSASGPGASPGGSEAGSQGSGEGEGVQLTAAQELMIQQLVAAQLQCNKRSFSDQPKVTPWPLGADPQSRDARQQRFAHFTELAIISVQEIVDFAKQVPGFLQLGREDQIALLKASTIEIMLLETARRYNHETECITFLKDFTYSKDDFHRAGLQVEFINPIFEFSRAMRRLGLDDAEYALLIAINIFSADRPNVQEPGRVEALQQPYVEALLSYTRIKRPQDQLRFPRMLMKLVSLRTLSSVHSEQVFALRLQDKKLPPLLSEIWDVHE

OCCC(F)(F)C(F)(F)C(F)(F)C(F)(F)C(F)(F)C(F)(F)F
inactive: [1] | [2] | [3] | [4] | [5] | [6] | [7] | [8] | [9] | [10] | [11] | [12] | [13] | [14] | [15] | [16]
active: [8] 153 µM | [10] 50.3 µM | [11] 136 µM | [13] 46.3 µM and 30 µM | [14] 43.6 µM and 47.3 µM | [15] 51.7 µM | [16] 0.436 µM

CC(C)(C)c1cc(C(C)(C)C)c(O)c(C(C)(C)C)c1
active: [2] 27.8 µM | [10] 49.6 µM and 57.1 µM | [11] 27.6 µM and 43.2 µM
inactive: [1] | [2] | [17] | [3] | [4] | [6] | [7] | [9] | [12] | [13] | [14] | [15] | [16]

OC1CCC(C2CCCCC2)CC1 (stereo unspecified)
active: [10] 140 µM [middle of 4 runs]
not listed: [5] | [8] | [17] | [19] | [20]
inactive: all other assays above

O=c1c(-c2ccc(O)cc2)coc2cc(O)ccc12
inactive: [1] | [2] | [17] | [3] | [4] | [6] | [7] | [8] | [9] | [19] | [10] | [11] | [12] | [14] | [15] | [16]
active: [11] 100 µM | [13] 15.7 µM

O=C(/C=C/c1ccc(O)cc1)CC(=O)/C=C/c1ccc(O)cc1
active: [10] 2.65 µM
not listed: [1] | [4] | [5] | [13] | [14] | [15] | [16] | [18]
inactive: all other assays above

CCCCCCC(=O)O
not listed: [5] | [8] | [18] | [19]
inactive: all other assays above

N#C[C@@H]1CC(F)(F)CN1C(=O)CNC1CC2CCC(C1)N2c1ncccn1 (stereo partly specified)
not listed: [3] | [5] | [17] | [18]
inactive: all other assays above
